# Screening results from PubChem.
# Glioma ERSR ind: ER stress response induction in glioma; U87-MG GRP78 promoter luciferase reporter, 16 h; Potency, µM, actives largely listed as activators; 420,000 tested, 0.02% active; AID 602332; note: series mostly up to about 76 µM; nearly all actives have a fitted effect of over 35% in size
#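 ERSR induction read as luciferase luminescence (Bright-Glo, 10 min at room temperature) in stably transfected human U87-MG glioma cells exposed to compounds for 16 h, using GRP78 as sensor.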
# Abeta yeast res: A-beta toxicity reversal in yeast. Potency, µM (highest dose often 46.1 µM), hits mostly activators. AID 1347071. yeast expressing A-beta42, growth rescue, OD600, 48 h; response scale: 0% DMSO, 100% iron-clioquinol control. 410,000 tested, 0.063% active; note: nearly all actives have a fitted effect of over 55% in size
#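 Yeast growth medium received pinned compounds, then yeast cells expressing toxic A-beta were added; plates incubated at 30 C for 48 hr. Growth read as absorbance at 600 nm, normalized to DMSO and equimolar FeCl3 plus clioquinol controls.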
# Mito fusion yeast: inhibitors of mitochondrial division or activators of mitochondrial fusion | Potency, µM (series often up to 46.1 µM), hits mostly activators | S. cerevisiae fusion-defective mutant growth rescue, CellTiterGlo 48 h | AID 485298 | 320,000 tested, 0.23% active; note: nearly all actives have a fitted effect of over 45% in size
#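 Growth-rescue viability read-out: after 48 h at the non-permissive 37C in glycerol/ethanol YPEG, yeast mitochondrial fusion mutants are measured by CellTiterGlo luminescence; compounds (23 nl pinned per well) restoring growth score as division inhibitors or fusion activators.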
# aSyn rescue: alpha-synuclein toxicity inhibition in yeast; Yeast expressing alpha-synuclein, growth rescue, BacTiter-Glo, 24 h; Potency, µM (titrated, usually from 46.1 µM), actives largely listed as activators; 370,000 tested, 0.14% active; AID 652106; note: nearly all actives have a fitted effect of over 65% in size
#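 Readout is rescue of growth in alpha-synuclein-expressing yeast, so inhibitors of toxicity appear as activators. Growth after 24 hr at 30 deg C in galactose medium is quantified by luminescence.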
# TDP43 rescue: TDP-43 toxicity inhibition in yeast. TDP-43 expressing yeast growth rescue, BacTiter-Glo, 24 h. Potency, µM (highest dose often 46.1 µM), hits mostly activators. 410,000 tested, 1.8% active. AID 652104; note: nearly all actives have a fitted effect of over 50% in size
#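 In this qHTS, compounds that restore growth of yeast expressing TDP-43 appear as activators. Cells (OD600=0.02, galactose medium, raffinose-pregrown) are incubated with compound 24 hr at 30 deg C and growth is quantified by BacTiter-Glo.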
# AT treatment: potential ataxia-telangiectasia treatment; Potency, µM (top dose mostly 57.5 µM), usual class: activators; F2112 A-T fibroblasts, KAP-1 phosphorylation AlphaLISA; neocarzinostatin DNA damage 30 min before lysis; 320,000 tested, 0.19% active; AID 485349; note: nearly all actives have a fitted effect of over 45% in size
#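 hTERT-immortalized A-T patient fibroblasts (F2112), 500 cells/well in OPTI-MEM, 1% FBS, got compounds for 60 min, then NCS for 30 min at 37C. Lysates were then assayed for phospho-KAP-1 by AlphaLISA (anti-pKAP1 donor, anti-KAP1 acceptor beads), 6 hr at 25C.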
# Hits are given with their value; - = inactive; ? = inconclusive; . = no result given; ! = not confirmed by another sample. The list is not random: actives were taken first. Their share in the collection is about 2.1%. Calls come from the whole dose curve; as a rule, active = well fitted curve in the direction sought with a large enough effect; inconclusive = small, poorly fitted or top-dose-only effect, or another doubt; inactive = no such curve, though single readings can be large; an effect the other way counts as inactive or inconclusive.
SMILES,Glioma ERSR ind,Abeta yeast res,Mito fusion yeast,aSyn rescue,TDP43 rescue,AT treatment
Cc1cccc(N2CCN(C(=O)c3c(C)oc4ncnc(N5CCCCC5)c34)CC2)c1C,-,-,.,.,35.5µM,.
COc1ccc(OC)c(-c2ccc(O)c(CN3CCc4c([nH]c5ccccc45)C3)c2)c1,-,.,.,.,.,.
O=[N+]([O-])c1ccc(-c2nc(-c3cccs3)c(-c3cccs3)[nH]2)cc1,-,-,-,-,3.2µM,-
CCn1cc(C(=O)Nc2ccc(C(C)C)cc2)c2cc(OC)c(OC)cc2c1=O,-,-,.,.,-,.
COc1ccc2cc(CNCc3nonc3C)c(N3CCCC(CO)C3)nc2c1 (configuration not stated),-,.,.,.,.,.
c1csc(-c2nn3cnnc3c3ccccc23)c1,-,-,-,-,22.4µM,-
O=C(Cn1cnc2onc(-c3ccc(F)cc3)c2c1=O)N1CCN(c2ccc(F)cc2)CC1,-,-,.,?,35.5µM,.
O/N=C(\COc1ccccc1O)c1ccccc1,-,?,-,-,-,-
CC(C)c1c(C(=O)NCC(C)(C)N2CCOCC2)cnn1-c1nccc(-c2cccs2)n1,-,.,.,.,.,.
Cc1ccc(-c2cc(-c3ccccc3)c(C#N)c(N)n2)o1,-,-,-,-,22.4µM,-
Cc1cccc(CN2CCc3nnc(C(C)NC(=O)C4CCOCC4)n3CC2)c1 (configuration not stated),-,.,.,.,.,.
Cc1ncc2c(c1CNS(=O)(=O)N(C)C)CCN(C(=O)c1[nH]c3ccc(Cl)cc3c1C)C2,-,.,.,.,.,.
N#Cc1cccc(-c2nnc(SCc3ccccc3C#N)o2)c1,-,-,-,-,18µM,-
CN1c2ccsc2C(O)=C(C(=S)Nc2ccccc2)S1(=O)=O,?,-,-,-,?,-
CN1CCc2nc3sc(C(=O)Nc4c(F)cccc4F)c(N)c3cc2C1,-,-,.,.,-,.
COc1ccc(NCc2cc(=O)oc3cc(NC(C)=O)ccc23)cc1,-,-,-,-,-,2.5µM
CCn1c(-c2ccccc2F)nc2cc(NC(C)=O)cc(C(=O)N3CCCCC3c3nccn3C)c21 (configuration not stated),-,.,.,.,.,.
O=C(Nc1cccnc1)c1ccc([N+](=O)[O-])s1,-,-,-,-,12.6µM,-
COc1cccc(CNc2nc3cc(-c4ccc(C)cc4)sc3c(=O)n2C)c1OC,-,-,.,?,25.1µM,.
O=C(c1ccc(CS(=O)c2ccccc2Cl)o1)N1CCN(c2cccc(C(F)(F)F)c2)CC1 (configuration not stated),-,-,.,.,18µM,.
O/N=C/c1ccc(OCc2ccccc2)c(Cl)c1,-,-,22.4µM,-,22.4µM,-
COCCNc1nc2cc(-c3ccsc3)sc2c(=O)n1C,-,-,.,-,-,.
COc1cc(-c2ccc(C(F)(F)F)cn2)cc2c1OCCN(S(=O)(=O)C[C@]13CC[C@H](CC1=O)C3(C)C)C2,-,.,.,.,.,.
CC(C)OCCCn1c(=O)c2ccccc2n2c(-c3ccc(F)cc3)nnc12,-,-,.,.,-,.
O=C(Nc1ccccc1-c1ccccc1)c1cnccn1,-,-,-,-,18µM,-
SMILES,Glioma ERSR ind,Abeta yeast res,Mito fusion yeast,aSyn rescue,TDP43 rescue,AT treatment
NCc1cn(Cc2ccccc2)nc1-c1ccccc1,-,.,.,-,.,.
Cc1ccccc1OCC(=O)Nc1ccc2c(c1)COC2=O,-,-,-,-,-,-
O=C(N[C@@H]1c2ccccc2C2(CCN(C(=O)c3ccc4c(c3)OCCO4)CC2)[C@H]1O)c1cccnc1,-,.,.,.,.,.
COc1ccc(OC)c(C2=Nn3c(nnc3-c3ccco3)SC2)c1,-,-,-,-,-,-
COc1ccc(/C(C#N)=C/c2cccnc2)cc1,.,.,-,.,.,-
COc1ccc(CNc2cccc(F)c2)cc1Br,-,-,-,-,13µM,-
O=[N+]([O-])c1ccc(N2CCN(C(=S)NC3CCCCC3)CC2)cc1,-,?,-,-,12.6µM,-
Clc1cccc(N2CCN(CCCN3CCN(c4ccccc4)CC3)CC2)c1,-,-,.,-,-,.
O=C(NCc1cccnc1)c1cnn(-c2nccc(-c3cccs3)n2)c1C1CC1,-,.,.,.,.,.
O=[N+]([O-])c1ccc(N2CCN(c3ccccc3O)CC2)c(Cl)c1,-,-,-,-,-,.
COc1cccc(Nc2ncc3nc(-c4cc(F)cc(F)c4)c(=O)n(C4CC4)c3n2)c1,-,.,.,.,.,.
O=C(O)/C=C(/CC(=O)O)C(=O)O,-,.,.,.,.,.
Cc1n[nH]c(C)c1N=Nc1ccc(Br)cc1,-,-,-,-,3.55µM,-
C=C1C[C@@]23C[C@]1(O)CC[C@@H]2[C@]12C=C[C@@H](O)[C@](C)(C(=O)O1)[C@H]2[C@H]3C(=O)O,-,.,.,.,.,.
COc1ccc([C@H]2CC(=O)C=C(c3ccc4ccccc4c3)C2)cc1OC,-,-,-,-,16µM,-
Cc1ccc(Cn2c(C)c3cnn(CC(=O)N4CCN(c5ccc(F)cc5)CC4)c(=O)c3c2C)cc1,-,-,.,.,16µM,.
COCCNC(=O)C1(C)CCN(C(=O)c2ccc(C(F)(F)F)nc2C)C1 (configuration not stated),-,-,.,-,-,.
O=C(NC1CCSC1=O)C1CCCCC1 (configuration not stated),-,-,-,-,.,-
Cc1ccc(-c2nc3sccn3c2Nc2ccccc2C)cc1,-,-,.,.,35µM,.
Cc1cc2ccccc2n1CCNC(=O)c1cccc(Cl)c1,-,-,.,.,14µM,.
CC(C(=O)Nc1nc2ccccc2s1)n1cc([N+](=O)[O-])cn1 (configuration not stated),-,-,-,-,-,-
CN(C)c1ccc(C(C[N+](=O)[O-])c2c(N)n(C)c(=O)n(C)c2=O)c(F)c1C#N (configuration not stated),-,-,-,-,-,-
O=C(OCCOCCOC(=O)Oc1ccccc1)Oc1ccccc1,-,-,.,-,14.1µM,.
C[C@@H]1NC(=O)[C@@]2(C)[C@@H](c3ccccc3)[C@H]3COc4ccc(Cl)cc4[C@@H]3N2C1=O,-,-,-,-,-,-
CC(=O)c1cccc(Nc2cc(C)nc3nc(-c4ccccc4C)nn23)c1,-,-,.,.,11µM,.
COc1ccc(Cc2c(-c3ccccc3)nc3c4ccccc4ccn23)c(C)c1,-,-,.,-,11µM,.
CCOC(=O)c1ccc(NC(=O)C2CCCN(c3cnccn3)C2)cc1 (configuration not stated),-,-,?,?,20µM,-
O=C1/C(=C\c2ccc(O)c(O)c2)SC(=S)N1Cc1ccccc1,-,-,13µM,-,-,-
